# Test results published in PubChem BioAssay AID1851 (National Center for Advancing Translational Sciences (NCATS), 2009).
# In all, about 16,000 compounds went through this assay and about 2,600 (16%) were called active. Another 20% or so got no clear call; they are omitted. The call rests on the fitted dose curve; in most records, active means well fitted curve in the direction sought with a large enough effect; inconclusive means small, poorly fitted or top-dose-only effect, or effect the other way; inactive means no such curve, though single readings can be large or run the other way. Not all results are given here.
# Target: Cytochrome P450 2D6 (Homo sapiens) (UniProt P10635)
# Experiment: Cytochrome panel assay with activity outcomes
# Conditions: recombinant CYP, pro-luciferin dealkylation, luminescence, p450-cyp2d6; series mostly up to 57.1 µM; activity, negative = inhibition: at the top concentration
# On the % scale 0 is the no-effect control and ±100 the full control effect.
# Cytochrome P450 2D6 (Homo sapiens), sequence (P10635 whole entry, looked up): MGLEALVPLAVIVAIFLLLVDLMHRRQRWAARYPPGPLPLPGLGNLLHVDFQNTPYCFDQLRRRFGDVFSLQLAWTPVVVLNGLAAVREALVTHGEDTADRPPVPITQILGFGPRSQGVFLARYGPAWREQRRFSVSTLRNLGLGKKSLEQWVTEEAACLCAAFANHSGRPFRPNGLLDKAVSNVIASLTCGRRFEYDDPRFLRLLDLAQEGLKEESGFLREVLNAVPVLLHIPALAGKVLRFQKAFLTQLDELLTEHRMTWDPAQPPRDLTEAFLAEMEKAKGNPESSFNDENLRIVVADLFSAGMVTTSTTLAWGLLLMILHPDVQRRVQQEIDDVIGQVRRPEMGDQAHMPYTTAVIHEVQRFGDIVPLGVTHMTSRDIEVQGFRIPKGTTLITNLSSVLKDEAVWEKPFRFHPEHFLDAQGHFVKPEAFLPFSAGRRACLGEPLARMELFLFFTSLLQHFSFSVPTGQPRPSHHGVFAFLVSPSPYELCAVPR
Structure (SMILES),"activity, negative = inhibition",AC50
CCCCN1C(=O)C(NC(=O)c2cccnc2)(C(F)(F)F)C2=C1CC(C)(C)CC2=O (stereo not given),23.5% (inactive),
COc1ccc(OC)c(Nc2nc(-c3cccc([N+](=O)[O-])c3)nc3ccccc23)c1,5.17% (inactive),
CN(C)c1ccc(-c2ccc3ncnc(-n4ccnc4)c3c2)cc1,,20 µM (active)
Cc1cc(C)n(CCCNCC(O)c2ccccc2)n1 (stereo not given),,7.08 µM (active)
Cc1cc(NC(=O)C2CCCC2)n(-c2nc3ccccc3[nH]2)n1,-10.9% (inactive),
NNC(=O)c1nn(-c2ccc(Cl)cc2)ccc1=O,-1.71% (inactive),
CNc1cc(-c2c(C)noc2C)ncn1,0.677% (inactive),
C/C(=N\NC(=O)c1ccncc1)c1ccc2ccccc2c1O,-2.13% [at 11.4 µM] (inactive),
CC[C@H]1C2=C3C(CC[C@H]4C(OC)OC[C@](C)([C@@H]34)N(C(=O)OC(C)(C)C)C2)C(CO)C1CO (stereo not given in full),3.96% (inactive),
CN1CCN(CCCBr)CC1,3.38% [at 11.4 µM] (inactive),
CCOC(=O)c1c2c(n3ccccc13)C(=O)c1ccccc1C2=O,5.34% [at 11.4 µM] (inactive),
COc1ccc(C(=O)N2CCC3(CCN(Cc4ccncc4)CC3)CC2)cc1,-11.6% (inactive),
c1csc(CNc2ncncc2-c2ccc3c(c2)OCO3)c1,,10 µM (active)
CC[C@H]1C2=C3C(CC[C@H]4C(OCc5ccc(F)cc5C(F)(F)F)OC[C@](C)([C@@H]34)N(C(=O)OC(C)(C)C)C2)C(COC)C1COC (stereo not given in full),2.49% (inactive),
CC(=O)Nc1ccc(NCN2C(=O)C3C4CCC(C4)C3C2=O)cc1 (stereo not given),19.6% (inactive),
CC(C)(N)C(=O)N[C@@H]1C(=O)N2[C@@H]1SC(C)(C)[C@H]2C(=O)O,5.23% [at 11.4 µM] (inactive),
O=C(O)c1nnsc1-c1ccc(-c2snnc2C(=O)O)cc1,-3.33% [at 11.4 µM] (inactive),
CC1(CCC#N)N=C(SCCC#N)N(c2ccccc2)C1=O (stereo not given),14.5% (inactive),
COC(=O)N1CCC2(CCN(C(=O)NC(C)C)CC2)CC1,-13.5% (inactive),
COC(=O)N1CCC[C@@]2(CCN(c3ncccn3)C2)C1,5.06% (inactive),
CN(C)c1ccnc(-c2ccccc2C(F)(F)F)n1,12.2% (inactive),
Cc1ccccc1S(=O)(=O)Oc1ccccc1C(=O)Oc1ccccc1,-7.88% (inactive),
CCC(C)(C)n1nnnc1C(c1cc2cc3c(cc2[nH]c1=O)OCO3)N1CCCCC1 (stereo not given),-25.4% (inactive),
N[C@@]1(C(=O)O)CN[C@H](C(=O)O)C1,6.38% (inactive),
CCn1c(SCC(=O)Nc2ccc3c(c2)OCCO3)nc2c(c1=O)SC(C)C2 (stereo not given),-11.9% (inactive),

Structure (SMILES),"activity, negative = inhibition",AC50
C=CCc1cccc2cc(C(=O)N(CC)CC)c(=O)oc12,-3.73% (inactive),
N#CC(C#N)=NNc1ccc2cn[nH]c2c1,-16.6% [at 11.4 µM] (inactive),
CC(C)(C)c1ccc(-c2nnc(SCc3ccc(Cl)cc3)n2-c2cccc(C(F)(F)F)c2)cc1,7.38% [at 11.4 µM] (inactive),
Cc1ccccc1OCC(O)Cn1c(NCc2ccccc2)nc2c1c(=O)[nH]c(=O)n2C (stereo not given),-3.75% (inactive),
c1cncc(CNc2ncncc2-c2ccc3c(c2)OCO3)c1,,15.8 µM (active)
CN1CCN(c2ncc3nc(-c4cccs4)c(=O)n(-c4ccccc4)c3n2)CC1,0.142% (inactive),
CCOC(=O)c1cnc(-n2nc(C)cc2C)nc1NCCO,-6.66% (inactive),
CCOc1ccc(N2C(=O)C3C4C=CC(CC4)C3C2=O)c([N+](=O)[O-])c1 (stereo not given),,11.2 µM (active)
COC(=O)C1(Cc2ccccc2)C=C2C(=C(C(C)C)C(=O)C2C)CN1 (stereo not given),,12.6 µM (active)
N#CN(CC(N)=O)c1nc(N2CCCCC2)nc(N2CCCCC2)n1,,14.1 µM (active)
COn1c(SC(C)C)nc2ccccc2c1=O,-13.7% (inactive),
CN(C)CCn1nnnc1SCC1=C(C(=O)O)N2C(=O)[C@@H](NC(=O)Cc3csc(N)n3)[C@@H]2SC1,-1.78% [at 25.6 µM] (inactive),
O=C(CNC(=O)c1cccs1)NCC(=O)OCc1ccc(Cl)cc1,,15.8 µM (active)
N#C[C@H](Cc1ccc(O)cc1)c1ccc(O)cc1,-1.28% (inactive),
Nc1c(S(=O)(=O)c2ccccc2)c2nc3ccccc3nc2n1Cc1ccco1,,25.1 µM (active)
CCN1CCCC1CNC(=O)C1c2cc(OC)c(OC)cc2C(=O)N(C)C1c1cccnc1 (stereo not given),1.99% (inactive),
O=C1NC(=S)N/C1=C/c1cccc([N+](=O)[O-])c1O,0.452% (inactive),
Cc1cc(C2C(C#N)=C(N)OC3=C2C(=O)CC(C)(C)C3)c(C)s1 (stereo not given),4.82% (inactive),
COc1cc(CNCc2ccccn2)ccc1OCc1ccc(Cl)cc1Cl,,12.6 µM (active)
C[C@@]12C[C@H](O)[C@@H]3[C@H](CCC4=CC(=O)CC[C@]43C)[C@H]1CC[C@@H]2c1csc(N)n1,-10.6% [at 11.4 µM] (inactive),
O=C(Nc1c[nH]c(=O)[nH]c1=O)Oc1ccccc1,-9.58% [at 11.4 µM] (inactive),
CN1C(=O)C(CC(=O)Nc2ccc(F)cc2)N(CCCc2ccccc2)C1=S (stereo not given),,2 µM (active)
CCOC(=O)c1ccc(S(=O)(=O)Nc2ccc3cn[nH]c3c2)cc1,,12.6 µM (active)
Cc1cc(C)c(C#N)c(SCC(=O)c2ccc(Cl)cc2Cl)n1,-16.8% (inactive),
O=C(Nc1c2c(nn1-c1ccc(F)cc1)CS(=O)(=O)C2)C12CC3CC(CC(C3)C1)C2,-0.0135% (inactive),

Structure (SMILES),"activity, negative = inhibition",AC50
CCOC(=O)c1c(C)[nH]c(C(=O)OCC(=O)NC2CCS(=O)(=O)C2)c1C (stereo not given),2.53% (inactive),
CS(=O)(=O)N1CCN(c2ccc([N+](=O)[O-])c(NCc3ccccc3)c2)CC1,-25.9% (inactive),
Cc1ccc(N2CC(C(=O)Nc3cc(C)on3)CC2=O)cc1 (stereo not given),-5.5% (inactive),
c1ccc(-c2cccc(N3CC[C@@]4(CCCNC4)C3)c2)cc1,,10 µM (active)
N#Cc1c(N)nc2c(c1-c1cccc(O)c1)CCCCCC2,-22.4% (inactive),
COC(=O)C/C=C\[C@@H](C)[C@@H]1C=C[C@H](OC(C)=O)[C@H](COC(C)=O)O1,13.8% [at 11.4 µM] (inactive),
COc1ccc(OC)c(NC(=O)CC(Cc2ccccc2OC)C(=O)O)c1 (stereo not given),25% (inactive),
CN1C[C@H](c2ccccc2)C(O)([C@]2(c3ccccc3)CN(C)C[C@@H](c3ccccc3)C2=O)[C@H](c2ccccc2)C1 (stereo not given in full),-18.6% [at 11.4 µM] (inactive),
CN(C)c1ncc2nc(-c3cc(F)cc(F)c3)c(=O)n(Cc3cccs3)c2n1,-2.95% (inactive),
CC(=O)Nc1sc2c(c1C(N)=O)CCCC2,-10.9% (inactive),
Cc1ccc(-n2c(O)cnc2Nc2nc(C)cc(C)n2)cc1,,12.6 µM (active)
COc1cc(/C=C/C(=O)O)cc(S(=O)(=O)NCCCO)c1OC,-3.23% (inactive),
CCC(c1nnnn1CCOC)N1CCN(C(=O)c2ccco2)CC1 (stereo not given),-6.06% (inactive),
CC[C@@H](CS(=O)(=O)O)[N+](=O)[O-],2.2% [at 11.4 µM] (inactive),
COCCNC(=O)CCn1nc(-c2ccc(Cl)cc2)ccc1=O,-2.97% (inactive),
O=C(c1csnn1)N1CCC[C@@]2(CCN(Cc3nccs3)C2)C1,,5.01 µM (active)
Cc1ccc(C(=O)c2ccc(CC(=O)O)n2C)cc1,,inactive
C/C(=N\Nc1nnc(-c2ccccc2)c(-c2ccccc2)n1)c1cccc([N+](=O)[O-])c1,-29.2% (inactive),
COC(=O)[C@@H]1CC[C@H](C)[C@@H](c2ccc(C)cc2)N1C(=O)c1ccc(/C=N\O[C@@H](C)CN2CCCCc3nc(C)c(C)cc32)cc1,-20.9% [at 11.4 µM] (inactive),
CCOC(=O)c1ccc2nc(C)c(CCC(C)=O)c(Cl)c2c1,5.82% (inactive),
CCc1c(O)c2c(c(O)c1C(C)=O)C(=O)c1c(cc(O)c(C(=O)O)c1C(=O)O)C2=O,0.869% [at 11.4 µM] (inactive),
Cc1ccc(S(=O)(=O)CCCS(=O)(=O)c2ccc(C)cc2)cc1,22.6% (inactive),
Cc1ccc(C(c2nnnn2C2CCCC2)N2CCN3CCCC3C2)cc1 (stereo not given),,0.447 µM (active)
CC(C)c1nnc(-c2ccc(Cl)cc2)c(N(C)C)n1,-23.6% (inactive),
Cc1nn(-c2ccc(F)cc2)c(Cl)c1/C=C(\CCC(=O)O)c1nc2ccccc2s1,-5.38% (inactive),

Structure (SMILES),"activity, negative = inhibition",AC50
Cc1ccc(NC(=S)Nc2ccc(Br)cc2)cc1,-17.6% (inactive),
CC(C)(C)N1C(=O)[C@H]2[C@@H]3[C@H](O)[C@H](O)CC(=O)[C@H]3CC[C@H]2C1=O,7.18% [at 11.4 µM] (inactive),
O=C(NNC(=S)NCc1ccco1)c1ccc(Cl)s1,-15.8% (inactive),
O=C(O)c1cc(S(=O)(=O)NCC2CCCO2)ccc1Cl (stereo not given),7.8% (inactive),
COc1ccccc1CNc1cc(-c2cccc(NS(C)(=O)=O)c2)ncn1,-17.4% (inactive),
O=C1CN(c2nc(-c3ccccc3)c3cc(Br)ccc3n2)c2ccccc2N1,-28.2% (inactive),
CCOC(=O)C1CCCN(C(=O)CCn2nc(-c3ccccc3)ccc2=O)C1 (stereo not given),-20.7% (inactive),
N#CC(C#N)=C(N)/C(C#N)=C/c1ccc(O)cc1,-1.02% (inactive),
Cc1cc(N)n(-c2ccccc2)n1,9.11% (inactive),
CCOc1cc(/C=C2/SC(=O)N(CC(=O)N3CCc4ccccc4C3)C2=O)ccc1OCC(=O)O,1.37% (inactive),
O=C(N/N=C/c1ccco1)/C(=C/c1cccc([N+](=O)[O-])c1)NC(=O)c1ccccc1,-15.4% (inactive),
O=C(c1cc(C(F)(F)F)cc(C(F)(F)F)c1)N1CCC[C@@]2(CCN(Cc3ccncc3)C2)C1,,5.01 µM (active)
O=S(=O)(c1ccccc1)c1cnn2c(C(F)(F)F)cc(-c3ccc(F)cc3)nc12,-27.4% (inactive),
Cc1ccc(-n2cc(C(=O)c3ccc4ccccc4c3O)cn2)cc1,-1.3% (inactive),
CN(CC(=O)O/N=C(\N)c1ccccn1)S(=O)(=O)c1ccccc1,0.421% (inactive),
COc1ccc(NC(=O)c2cc(S(=O)(=O)N3CCS(=O)(=O)CC3)ccc2Cl)cc1,8.12% (inactive),
COc1ccccc1S(=O)(=O)Nc1ccc(-c2nnc3n2CCCCC3)cc1,-3.25% (inactive),
COC(=O)COc1ccc2c(-c3cccc([N+](=O)[O-])c3)cc(=O)oc2c1,-14.7% (inactive),
O=C(/C=C/Nc1ccccc1)c1ccc(Oc2ncccn2)cc1,-24.4% (inactive),
C/C(CCN1CCCc2nc(C)c(C)cc21)=N\OC[C@@H](C)[C@H](OCc1ccccc1)C(C)C,0.76% [at 11.4 µM] (inactive),
O=C(c1cccc(F)c1)N1CCC2(CCN(Cc3nccs3)CC2)CC1,-11% (inactive),
C=CCOc1ccc(CNC(C)(C)CO)cc1OCC,,1.41 µM (active)
CC(C)CN1CC[C@@]2(CCCN(C(=O)c3csnn3)C2)C1,,0.501 µM (active)
Cn1cc(-c2nc3cnc(N4CCNCC4)nc3n(-c3ccccc3)c2=O)c2ccccc21,-8.56% (inactive),
COc1ccc(Sc2nc3ccccc3n3c(C(F)(F)F)nnc23)cc1,-12.8% (inactive),
